Holding throughout (assay): NCI-60 one-dose screen, 48 h (100 = growth as untreated, 0 = no growth, -100 = all killed)
Settings in all cases: 10 µM unless noted

For test [1], the system named is DU-145 prostate.
The subject of test [2] is K-562 leukemia.
The subject of test [3] is MALME-3M melanoma.
Test [4] deals with MDA-MB-231 breast.
The subject of test [5] is RXF 393 renal.
Test [6] has as its system SF-268 CNS.
In test [7] the test system is SF-295 CNS.
The subject of test [8] is SF-539 CNS.
Test [9] concerns UACC-257 melanoma.
The test system of test [10] is M14 melanoma.
For test [11], the system named is HCT-15 colon.
Test [12] relates to HT29 colon.
Test [13] has as its system SNB-75 CNS.
Test [14] deals with SNB-19 CNS.
The test system of test [15] is U251 CNS.
The test system of test [16] is PC-3 prostate.
For test [17], the system named is SK-MEL-5 melanoma.
Test [18] relates to UACC-62 melanoma.
Test [19] has as its system LOX IMVI melanoma.
Test [20] deals with SK-MEL-28 melanoma.

This is an account of results in PubChem BioAssay (NCI).

SMILES strings stand for the structures. This is part of a sample that, as a whole, favours compounds with a hit. Of some 83,000 tested, about 20% had one in any assay.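 For each line, cells grew in 96-well plates with the test compound present at a single concentration for 48 hours.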 Values without a mark were called inactive. Active and inactive are the calls of the source. How the source made its calls: active means growth percent below 10; inactive means the rest.

With `N#C/C(=C\c1ccc[nH]1)c1cc2ccccc2[nH]1`, the growth in [1] was 80%; in [2] it was 42.5%; in test [3] it was 88%; in test [4], 59.7%; in test [5] it was 92.5%; in test [6] it was 78.1%. For the same compound, the growth is 53.7% in test [7]; 79.7% in [8]; 69.9% in test [9]; 80.3% in test [10]; 50.2% in test [11]; 80.2% in [12]. Besides, the growth in [13] is 62.2%; in [14], 78.5%; in [15], 69.7%; in test [16], 58%; in [17], 57.2%; in [18] it was 67.8%. The growth was 75.2% in test [19] and 98.5% in test [20].
For the compound `Cc1nc(NN)c([N+](=O)[O-])c(NN)n1`, the growth was 109% in test [1]; 93.6% in [2]; 106% in test [3]; 107% in test [4]; 160% in test [5]; 102% in test [6]. The growth in test [7] is 98.5%; in test [8] it was 95.2%; in test [9], 99.3%; in test [10], 98.2%; in test [11] it was 105%; in test [12] it was 108%. The growth in test [13] was 114%; in test [14], 109%; in test [15] it was 102%; in [16], 104%; in test [17], 99.4%; in test [18], 97.3%. In addition, the growth in test [20] is 108%.
Take `COc1ccc(/C=N/NC(=O)c2cnn3c2NC(c2ccccc2)C3)cc1OC1CCCC1` (stereo unspecified): the growth is 98.3% in [1]; 70.4% in [2]; 123% in test [3]; 66.6% in test [4]; 104% in [5]; 93.4% in test [6]. Moreover, the growth is 90.7% in [7]; 87.2% in test [8]; 98.7% in [9]; 93.5% in [10]; 70% in test [11]; 90.6% in test [12]. In addition, the growth was 84.3% in test [13]; 87.7% in test [14]; 83% in test [15]; 79.1% in [16]; 78.8% in test [17]; 83% in test [18]. For the same compound, the growth is 85.2% in test [19] and 108% in test [20].
With `O=C1c2ccccc2-c2cn(Cc3ccccc3)c3cccc(c23)C1c1cccnc1` (stereo unspecified), the growth was 60.7% in test [1]; 26.8% in [2]; 38.9% in test [3]; 52.4% in [4]; 57.9% in test [5]; 58% in test [6]. Also, the growth was 25.9% in test [7]; 54.7% in test [8]; 55% in test [9]; 48.4% in [10]; 31.2% in test [11]; 4.25% (active) in test [12]. The growth in test [13] is 23.2%; in test [14], 54%; in [15], 25%; in test [16], 55.4%; in test [17], 21.7%; in [18], 47.3%. Also, the growth was 57.4% in test [19] and 53.9% in test [20].
For `COc1cc(-c2nc(SC(C)C)nc(Nc3cccc(C)c3)c2C#N)cc(OC)c1OC`, the growth is 109% in test [1]; 99.5% in [2]; 108% in [3]; 99.2% in test [4]; 127% in test [5]; 107% in [6]. Further, the growth is 101% in test [7]; 107% in [8]; 98.9% in [9]; 108% in test [10]; 103% in test [11]; 98.7% in test [12]. Moreover, the growth in test [13] was 109%; in [14], 103%; in test [15] it was 106%; in test [16], 98.6%; in [17] it was 102%; in test [18], 95.2%. The growth in test [19] is 97.2%; in test [20] it was 107%.
In the case of `COc1cc(/C=C2\C(=O)N(c3c(Cl)cccc3Cl)c3ccccc32)cc(OC)c1O`, the growth in [1] is 36.8%; in test [2] it was 8.62% (active); in [3] it was 133%; in test [4] it was 72.4%; in test [5], 90.4%; in [6] it was 40.9%. Further, the growth was 8.15% (active) in test [7]; 45.1% in [8]; 46.1% in test [9]; 39.2% in test [10]; 30.7% in [11]; 22.6% in test [12]. Besides, the growth in [13] was 61.7%; in test [14], 52.4%; in [15] it was 22.4%; in test [16], 15.2%; in test [17] it was 32.3%; in [18], 47.5%. Also, in test [20], the growth was 58.8%.
For the compound `O=c1[nH]c(=S)c2c(n1CCCO)CCC2`, the growth was 108% in test [1]; 93.4% in test [2]; 92.9% in test [3]; 102% in test [4]; 113% in test [5]; 100% in [6]. Also, the growth in [7] was 102%; in [8], 104%; in test [9] it was 96.7%; in [10], 97%; in test [11], 101%; in test [12], 104%. Moreover, the growth in [13] is 88%; in [14], 102%; in test [15] it was 101%; in test [16] it was 103%; in test [17], 101%; in test [19], 96.5%. Moreover, the growth in test [20] is 111%.
In the case of `CCCCCCCCCCCCCCn1c2ccccc2c2c3c(c4c5cc(OC)ccc5oc4c21)C(=O)NC3=O`, the growth in test [1] was 111%; in test [2], 111%; in test [3], 115%; in [4] it was 111%; in test [5], 122%; in [6] it was 99.8%. The growth in test [7] was 104%; in test [8], 97%; in [9], 102%; in [10] it was 101%; in [11], 94.9%; in test [12], 103%. In addition, the growth in test [13] was 81.4%; in test [14], 105%; in test [15], 99.8%; in [16], 107%; in test [17], 102%; in [18], 101%. The growth in [20] was 107%.
